From PubChem BioAssay
Activity calls are given as the source filed them.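 The calls were made as follows, unless noted: active = visual image review flags a hit and inhibition of aggregation exceeds 20%; inconclusive = visual hit but inhibition at or below 20%; inactive = no hit on visual image review.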

Assays:
[1] = inhibitors of TNFa-induced NFkB p65 translocation, primary screen, imaging, HUVEC, MLSMR starter and 10KST1 sets (AID 438;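 active = inhibition above 20% together with a positive visual image hit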;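 also: compound added about 3h40 before a 20 min TNFalpha stimulation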;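 as to inhibition: signal is the nuclear over cytoplasmic p65 intensity ratio per well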); settings: HUVEC TNFa-induced p65 nuclear translocation; cell count: measured here: nuclei count (cytotoxicity indicator), at 2.08 µM unless noted; inhibition: at 2 µM, stronger effect = higher value unless noted
[2] = reduction of polyQ htt aggregates in cells – imaging, exon1htt(103Q)mCFP cells, high-content imaging, primary screen (AID 483); settings: exon1htt(103Q)mCFP cell line, aggregate imaging, at 2 µM; inhibition of aggregation: stronger effect = higher value; nuclei count: measured here: cell count, toxicity;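 also: compound exposure lasted 3 days before fixation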;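 as to nuclei count: percent of the per-plate median nuclei count of sample wells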
[3] = endothelial E-selectin expression blockers – imaging, HUVEC, immunofluorescence, MLSMR starter and 10KST1 sets, primary screen (AID 487;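 active = visually confirmed hit in the image check and inhibition above 20%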;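 as to inhibition: signal is fraction of cell area covered by stained E-selectin grains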;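 as to nuclei count: 100% = median nuclei count of all wells on the same plate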); settings: HUVEC TNFalpha-induced E-selectin immunofluorescence imaging, at 2 µM; inhibition: stronger effect = higher value; nuclei count: measured here: cell number, toxicity
[4] = target: Voltage-gated potassium channel subunit beta-2 (Rattus norvegicus) (UniProt P62483); assay: inhibitors of rat Kvbeta2 reductase activity – biochemical, NADPH fluorescence, primary screen (AID 622;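 active = fluorescence slope higher than the sample average by over 3 SD, cut at about -0.22 in these data, passing the limit was not always enough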;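 also: slope of raw intensity against log time taken from 70 to 1610 s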); settings: recombinant KvBeta, 4-cyanobenzaldehyde reduction, at 10 µM, stronger effect = higher value
Voltage-gated potassium channel subunit beta-2 (Rattus norvegicus), sequence (P62483 whole entry, looked up): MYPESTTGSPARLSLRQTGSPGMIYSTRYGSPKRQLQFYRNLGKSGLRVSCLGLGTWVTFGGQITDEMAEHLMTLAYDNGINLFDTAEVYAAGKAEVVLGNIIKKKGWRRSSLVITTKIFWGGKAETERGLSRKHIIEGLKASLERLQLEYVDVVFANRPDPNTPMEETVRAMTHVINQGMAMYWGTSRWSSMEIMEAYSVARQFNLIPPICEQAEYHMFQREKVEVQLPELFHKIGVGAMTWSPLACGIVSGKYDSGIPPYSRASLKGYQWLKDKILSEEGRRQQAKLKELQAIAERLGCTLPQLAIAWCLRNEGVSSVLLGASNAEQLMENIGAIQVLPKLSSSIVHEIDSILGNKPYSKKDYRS

[5] = target: Voltage-gated potassium channel subunit beta-2 (Rattus norvegicus) (UniProt P62483); assay: enhancers of rat Kvbeta2 NADPH turnover – biochemical, NADPH fluorescence, primary screen (AID 623;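 active = NADPH fluorescence slope more negative than the mean of all samples by about 3 SD, 99.7% confidence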;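 also: fluorescence intensity change per second fitted from 20 to 320 s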); settings: Recombinant KvBeta, NADPH fluorescence decrease slope, 10 min; at 10 µM; stronger effect = lower value
[6] = target: Alpha-2C adrenergic receptor (Homo sapiens) (UniProt P18825); assay: compounds altering alpha2C-coupled GIRK flux – cell-based, HEK293 alpha2C/GIRK1/2, thallium flux, primary screen (AID 624;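 active = fluorescence slope after compound addition differing from the mean of all screened samples at 99.7% confidence, in either direction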;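 also: slope of fluorescence ratio to pre-addition baseline per second over 15 to 24 s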); settings: thallium flux BTC fluorescence, at 10 µM, actives lie on both sides
Alpha-2C adrenergic receptor (Homo sapiens), sequence (P18825 whole entry, looked up): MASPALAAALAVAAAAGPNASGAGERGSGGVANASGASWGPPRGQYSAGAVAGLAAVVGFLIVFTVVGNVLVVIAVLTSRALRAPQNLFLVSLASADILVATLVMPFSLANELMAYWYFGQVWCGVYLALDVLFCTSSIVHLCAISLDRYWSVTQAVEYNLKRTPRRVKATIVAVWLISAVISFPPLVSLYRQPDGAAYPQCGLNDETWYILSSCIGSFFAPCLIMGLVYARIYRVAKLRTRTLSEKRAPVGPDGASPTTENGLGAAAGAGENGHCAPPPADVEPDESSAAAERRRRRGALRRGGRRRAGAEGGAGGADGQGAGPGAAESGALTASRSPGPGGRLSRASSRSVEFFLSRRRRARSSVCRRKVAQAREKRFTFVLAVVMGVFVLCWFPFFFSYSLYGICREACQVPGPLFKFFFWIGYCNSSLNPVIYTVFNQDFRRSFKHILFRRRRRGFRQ

[7] = blockers of RIG-like receptor reporter activation – cell-based, Sendai virus stimulus, luciferase, 10K MLSCN set, TLR/RLR signaling modifier project, primary screen (AID 602276;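 active = inhibition at or above 50% at 10 µM; inactive = inhibition below 50%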;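 also: firefly luciferase from ISG56 promoter only with Renilla not read in this screen; 0% = Sendai virus plus DMSO and 100% = medium plus DMSO without virus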); settings: HEK293 RL24 IRF3 luciferase reporter, at 10 µM, stronger effect = higher value
[8] = TLR3 IRF3 reporter activation blockers – cell-based, poly I:C stimulus, luciferase, 10K MLSCN set, primary screen (AID 602277;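 active = inhibition of the reporter signal at or above 50%; inactive = inhibition below 50%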); settings: HEK293-TLR3 RL24 IRF3 luciferase reporter, at 10 µM, stronger effect = higher value

Compound | cell count [1] | inhibition [1] | inhibition of aggregation [2] | nuclei count [2] | inhibition [3] | nuclei count [3] | fluorescence slope [4] | NADPH fluorescence slope [5] | slope [6] | inhibition [7] | inhibition [8]
N=C(N)c1c(O)n(C2CCCCC2)c(=O)n(C2CCCCC2)c1=O | 460 | -13.4% (inactive) | -10.9% (inactive) | 102% | -11% (inactive) | 89.8% | -0.502 (inactive) | -1.1e-05 (inactive) | 0.00599 (inactive) | 16.7% (inactive) | 31.3% (inactive)
Cc1oc2ccc(OC(=O)N(C)C)cc2c1C(=O)OC(C)C | 450 | 0.8% (inactive) | 1.1% (inactive) | 99.7% | -78.3% (inactive) | 155% | -0.606 (inactive) | -3.3e-05 (inactive) | 0.00801 (inactive) | 9.46% (inactive) | -11.8% (inactive)
COC(=O)C1C2c3ccccc3OC1(C)N=c1s/c(=C/c3cnn(C)c3C)c(=O)n12 (stereo unspecified) | 469 | 10.9% (inactive) | 0.9% (inactive) | 115% | -82.7% (inactive) | 112% | -0.332 (inactive) | -4.9e-05 (inactive) | 0.00428 (inactive) | 15.6% (inactive) | 23.4% (inactive)
CC(C)CC12CN3CCN(CC(C3)/C1=N/O)C2 | 291 | -16.4% (inactive) | -20% (inactive) | 126% | 4.9% (inactive) | 109% | -0.496 (inactive) | -1.4e-05 (inactive) | 0.00751 (inactive) | 19.2% (inactive) | 21.5% (inactive)
CC1(C)Cc2c(sc3c2C(=O)NC(c2cccnc2)N3)CO1 (stereo unspecified) | 328 | 6.5% (inactive) | 6% (inactive) | 98.3% | 4.5% (inactive) | 106% | -0.584 (inactive) | -3.1e-05 (inactive) | 0.00356 (inactive) | 3.52% (inactive) | 5.63% (inactive)
Cc1ccc(CC2C(=O)N(C)C(=O)N(C)C2=O)s1 | 451 | 2.6% (inactive) | 2% (inactive) | 109% | 40.2% (inactive) | 101% | -0.471 (inactive) | -4.3e-05 (inactive) | 0.00411 (inactive) | 1.08% (inactive) | 25% (inactive)
Cc1cc(OCC(=O)O)c2c3c(c(=O)oc2c1)CCCC3 | 361 | 5.7% (inactive) | -15% (inactive) | 92.2% | -74% (inactive) | 87.1% | -0.117 (active) | -1.4e-05 (inactive) | 0.00624 (inactive) | -0.949% (inactive) | -5.67% (inactive)
C(#CCN1CCOCC1)COCC#Cc1ccccc1 | 422 | 1.2% (inactive) | 12.8% (inactive) | 94.4% | -4.6% (inactive) | 112% | -0.622 (inactive) | -5e-05 (inactive) | 0.00639 (inactive) | 8.54% (inactive) | 30.6% (inactive)
CN1C(=O)C(Cc2cccc3ccccc23)C(=O)N(C)C1=O | 393 | 6.3% (inactive) | -7.2% (inactive) | 108% | -57.4% (inactive) | 125% | -0.47 (inactive) | -4.8e-05 (inactive) | 0.00658 (inactive) | 2.57% (inactive) | 32.2% (inactive)
CCn1nc(-c2ccccc2)nc2c(=O)n(C)c(=O)nc1-2 | 367 | -31.1% (inactive) | -8.2% (inactive) | 86% | -133% (inactive) | 109% | -0.457 (inactive) | 1.4e-06 (inactive) | -0.00207 (active) | -39.4% (inactive) | 94.3% (active)
CC(=NCCCO)c1c(O)n(Cc2ccccc2)c(=O)[nH]c1=O | 374 | -1.2% (inactive) | -15.8% (inactive) | 113% | -197% (inactive) | 130% | -0.384 (inactive) | -3.6e-05 (inactive) | 0.00369 (inactive) | 13% (inactive) | 11% (inactive)
CCCCn1c(O)c(C(CC)=Nc2cccc(C(=O)O)c2)c(=O)[nH]c1=O | 688 | -5.8% (inactive) | 9.5% (inactive) | 86.6% | -25.6% (inactive) | 105% | -0.382 (inactive) | 2.4e-05 (inactive) | 0.00652 (inactive) | 9.53% (inactive) | 9.91% (inactive)
O=C1OCCC1NC1=NCCC1 (stereo unspecified) | 571 | -9.6% (inactive) | -1.8% (inactive) | 106% | -16.4% (inactive) | 101% | -0.45 (inactive) | -5e-05 (inactive) | 0.00554 (inactive) | -0.849% (inactive) | 13.5% (inactive)
COc1ccc(CCn2c(O)c(C=NCCCN(C)C)c(=O)[nH]c2=O)cc1OC | 338 | -1.6% (inactive) | 12.1% (inactive) | 110% | -38.1% (inactive) | 108% | -0.446 (inactive) | -2.8e-05 (inactive) | 0.00426 (inactive) | 11.5% (inactive) | 8.09% (inactive)
CCOP(=S)(OCC)c1ccc(N(C)C)cc1 | 670 | -1% (inactive) | 18.4% (inactive) | 68.7% | -113% (inactive) | 117% | -0.572 (inactive) | 3.8e-05 (inactive) | 0.00443 (inactive) | -17.4% (inactive) | -4.41% (inactive)
COc1ccccc1N1CCN(Cc2c(F)cccc2F)CC1 | 410 | -1.1% (inactive) | 13.8% (inactive) | 98.7% | -26.3% (inactive) | 118% | -0.431 (inactive) | -1.4e-05 (inactive) | 0.00585 (inactive) | 15.2% (inactive) | 27.3% (inactive)
CC(C)(C)C(O)C(Oc1ccc(Cl)cc1)n1cncn1 (stereo unspecified) | 268 | 4.3% (inactive) | 5.1% (inactive) | 93% | -5.1% (inactive) | 131% | -0.592 (inactive) | -2.7e-05 (inactive) | 0.00646 (inactive) | 15.5% (inactive) | 32.5% (inactive)
CCOCC(=O)NC1CCSC1=O (stereo unspecified) | 342 | -5% (inactive) | 17.7% (inactive) | 75.2% | 10.8% (inactive) | 95.3% | -0.48 (inactive) | -4.8e-05 (inactive) | 0.00601 (inactive) | 18.6% (inactive) | 23.1% (inactive)
Cc1cnn(C2CCN(C)CC2)c1N | 791 | -7.4% (inactive) | -22.3% (inactive) | 75.4% | 0.5% (inactive) | 110% | -0.495 (inactive) | 1.3e-05 (inactive) | 0.00651 (inactive) | -8.1% (inactive) | 14.8% (inactive)
c1ccc(C2CC3CC(c4ccco4)N2O3)cc1 (stereo unspecified) | 301 | -1.4% (inactive) | 0% (inactive) | 108% | -68.5% (inactive) | 118% | -0.514 (inactive) | -2.8e-05 (inactive) | 0.00573 (inactive) | 9.13% (inactive) | 16.9% (inactive)
CCOc1cccc(N2C(=O)CC(=O)NC2=O)c1 | 351 | -3.3% (inactive) | -8.7% (inactive) | 109% | -63.8% (inactive) | 107% | -0.524 (inactive) | -1.6e-06 (inactive) | 0.00568 (inactive) | 2.1% (inactive) | 3.82% (inactive)
